Screening data deposited in PubChem by several laboratories.
This is a sample that favours compounds with a hit; in the whole collection about 3.5% have one here.
Anthrax LF prot = blocks Bacillus anthracis lethal factor protease. P15917. multiplex microsphere protease cleavage assay, LF. inhibition, % at 10 µM. 0.12% of 360,000 active. AID 588501; also: plate controls were buffer without enzyme for full effect and enzyme alone for no effect
BoNT-F LC inh = blocks Botulinum neurotoxin F light chain protease | 0.22% of 360,000 active | Multiplex microsphere protease cleavage assay, flow cytometry | inhibition, % at 10 µM; in the data active = inhibition above about 35%, passing the limit was not always enough; inconclusive = no clear call, values can overlap the other calls; also: plate controls were buffer without enzyme for full effect and enzyme alone for no effect
BoNT A protease = BoNT A light chain protease inhibition. inhibition, % at 10 µM. 0.17% of 360,000 active. multiplex microsphere protease substrate cleavage, flow cytometry; also: plate controls were buffer without enzyme for full effect and enzyme alone for no effect
BH1578 lux ind = inducers of Vibrio cholerae quorum light production without autoinducers; V. cholerae BH1578 lux reporter, luminescence, 6 h; activation, % at 18.7 µM; 0.16% of 350,000 active; AID 588436; in the data active = activation mostly above about 9.7%, no sharp cut-off; inconclusive = no clear call, values can overlap the other calls; inactive = mostly below about 3.7%
Autofluor counter = compound fluorescence in toxin protease inhibitor counterscreen | compound autofluorescence counterscreen, microsphere flow cytometry; stronger effect = higher value | fluorescence intensity (concentration not given with the values) | 3.1% of 360,000 active; in the data active = fluorescence intensity above about 16000; inconclusive = no clear call, values can overlap the other calls
* = called active by the depositor; i = inactive; ? = inconclusive; · = no result shown. Rule as the data show it, unless noted: active = inhibition above about 30%; inconclusive = no clear call, values can overlap the other calls; inactive = below that.

SMILES | Anthrax LF prot | BoNT-F LC inh | BoNT A protease | BH1578 lux ind | Autofluor counter
O=C(Nc1nc(-c2ccccc2)ns1)c1cccs1 | -1 | -6 | -5 | i | 22042*
O=C(Cc1c(C(=O)O)[nH]c2ccccc12)Nc1ccc2c(c1)OCO2 | -3 | -4 | 0 | 11 | 16805*
CC(=O)Nc1ccc(S(=O)(=O)N(CC(=O)O)Cc2ccccc2)cc1 | 3 | -6 | 1 | 2 | 3178
Cc1ccc(CSc2[nH]c(=O)ncc2C)cc1 | -1 | -4 | -1 | 0 | 5965
Cc1cccc(N(C(=O)c2cnc3n(c2=O)CCS3)C2CCCCC2)c1 | 2 | 2 | 2 | 3 | 22301*
NC(=O)C1CCN(C(=O)c2ccc(NS(=O)(=O)/C=C/c3ccccc3)cc2)CC1 | -10 | -3 | -1 | i | 3299
CCCc1c(O)nc(SCCN(CC)CC)n(C(=O)c2ccccc2)c1=O | 0 | -5 | -3 | i | 23987*
CCCCn1nc(C(=O)NCc2ccccc2CN2CCCC2)c2ccccc2c1=O | -6 | -3 | -2 | -3 | 9187
CC(C)NC(=S)N/N=C/c1sc(N2CCCCC2)nc1-c1cccs1 | 8 | -13 | 33* | i | 4007
COc1ccc(C2CC(C(F)(F)F)n3nc(C(=O)NCCN4CCOCC4)cc3N2)cc1 (configuration not stated) | -2 | -4 | -1 | i | 17087*
Cc1ccc(CSc2nc3c(c(=O)[nH]2)CCC3)cc1 | -2 | -4 | ? | -1 | 20993*
Cc1ccc(-c2csc(N)n2)s1 | 0 | -1 | -2 | 2 | 20327*
O=C1/C(=C\c2ccccc2)CCc2c1[nH]c1ccccc21 | -1 | -3 | -1 | i | 23509*
Cn1c(C(=O)NC2CCCCCC2)cc2c(=O)n(C)c3ccccc3c21 | -3 | -6 | -1 | 1 | 6061
CCOC(=O)c1ccc(NC(=O)Nc2ccc3c(c2)OCCO3)cc1 | -9 | 1 | 0 | 0 | 9020
CC1SC(c2ccc(Cl)cc2Cl)NC1=O (configuration not stated) | -3 | 5 | -1 | 0 | 4826
Cc1ccc(OCCN2C(=O)c3ccccc3C2=O)c(C)c1 | -2 | -9 | -1 | 0 | 8848
C=C(C)CNC(=S)N/N=C(\C)c1ccc(-n2ccnc2)cc1 | 0 | -2 | -1 | i | 19874*
CC(C)(C)c1nc2ccccc2c2nnc(SCC(=O)NCc3ccco3)n12 | -1 | -1 | -1 | 0 | 16855*
Cc1ccc(-c2ccc(/C=C/C(=O)c3ccccc3)o2)cc1 | 19 | 7 | 44* | 0 | 2633
O=C(NC(=S)NCCN1CCOCC1)c1cccc(Cl)c1 | 1 | -2 | -1 | i | 22268*
COc1ccccc1NC(=O)CSc1nnnn1-c1ccc(F)cc1 | · | · | · | 0 | ·
COc1ccc(-c2cc(O)cc(O)c2)cc1 | -4 | -3 | -2 | i | 16572*
O=C(Nc1ccc(F)cc1F)c1cccn1-c1ncc(C(F)(F)F)cc1Cl | -1 | -8 | -1 | i | 10426
COc1ccc(-c2[nH]ncc2-c2cnn(-c3ccccc3)c2)c(O)c1 | -1 | -4 | 0 | i | 22408*
SMILES | Anthrax LF prot | BoNT-F LC inh | BoNT A protease | BH1578 lux ind | Autofluor counter
O=C(Nc1ccc(Cl)c(Cl)c1)c1cccc(S(=O)(=O)NCc2cccnc2)c1 | 0 | -1 | 0 | 0 | 2157
Cc1cc2n(n1)SC(Nc1cccc3ccccc13)N2 (configuration not stated) | -1 | 9 | 7 | i | 17932*
Cc1ccc(C)c(NC(=O)CSc2nnc(CCCCCNC(=O)OC(C)(C)C)o2)c1 | -2 | -15 | -8 | 1 | 26977*
Cc1ccc(S(=O)(=O)NCCCCCCNS(=O)(=O)c2ccc(C)cc2)cc1 | 0 | -2 | 0 | -5 | 3750
CCN1C(=O)[C@@H]2[C@@H](c3ccc(SC4CCCCC4)cc3)N3CCCC[C@@]3(C(=O)OC)[C@@H]2C1=O | 7 | 27 | -2 | i | 16473*
Cc1ccc(S(=O)(=O)N2CCOC2CNC(=O)C(=O)NCc2ccncc2)cc1 (configuration not stated) | -8 | 2 | 0 | -1 | 3435
Cc1nn(C)c(C(=O)N2CCc3ccccc32)c1Cl | -1 | 0 | ? | 1 | 21851*
O=C(CCCN1C(=O)c2ccccc2C1=O)N1CCCCC1 | 4 | 11 | 1 | 0 | 4870
CC(OC(=O)Cc1c[nH]c2ccccc12)C(=O)Nc1ccc(S(N)(=O)=O)cc1 (configuration not stated) | -1 | -1 | -4 | i | 6927
CCOC(=O)C1CCCN(C(=O)c2ccc(OC)cc2)CC1 (configuration not stated) | -4 | -6 | 0 | i | 3909
CCc1ccc(C(=O)N2CCCN(C)CC2)s1 | -2 | 2 | 2 | 0 | 5238
CNC(=O)/C=C/c1cccc(C(F)(F)F)c1 | 2 | 40* | 4 | 1 | 2221
O=S(=O)(Nc1ccc2c(c1)nc1n2CCOC1)c1ccccc1 | 2 | 12 | 6 | 7 | 19895*
CCOc1cc(NC(=S)NCC2CCCO2)c(OCC)cc1NC(=O)c1ccccc1C (configuration not stated) | -16 | 4 | 0 | · | 9208
CCN(CC)C1=CC(=O)OC12CCCCC2 | -5 | -1 | ? | -1 | 22472*
O=C(Nc1ccc2c(c1)OCCO2)c1ccccc1 | -6 | -13 | -1 | 0 | 2859
CC(C)Cn1nc(NC(=O)c2ccco2)c2cc3ccccc3nc21 | 4 | -2 | 0 | 0 | 5321
CC(=O)N1CCN(c2ccccc2NC(=O)COc2ccc(Br)cc2)CC1 | -4 | -6 | -1 | 1 | 23694*
COc1cccc(-n2nnc3c(=O)n(Cc4ccc(Cl)cc4)cnc32)c1 | 0 | -1 | -1 | 0 | 21157*
O=C(Cn1cc2c(n1)CCCC2)NC1CCCCCC1 | -7 | -3 | -1 | 0 | 5344
COc1ccccc1CN(C)C(=O)COC(=O)c1cc(C)oc1C | 8 | 4 | -6 | i | 5061
CCN(CC)S(=O)(=O)c1ccc(N2CCCC2)c(C(=O)OCC(=O)Nc2cc(C)on2)c1 | 4 | 2 | 0 | 0 | 4490
Cn1ncc2c(N3CCN(c4ccccc4F)CC3)ncnc21 | 3 | 3 | ? | i | 16585*
O=C(OCc1ccccc1Cl)c1cccnc1Cl | -3 | -2 | -3 | 1 | 21281*
Cc1ccc(N(CC(=O)NCC2CCCO2)S(=O)(=O)c2ccc(Cl)cc2)cc1C (configuration not stated) | -2 | 0 | -2 | -1 | 5621
Cc1ccc(NC(=O)NCCN2CCCCC2)cc1 | -7 | ? | -4 | 0 | 3758
Cc1nnsc1C(=O)NC1CCCc2c1cnn2-c1ccc(C(C)(C)C)cc1 (configuration not stated) | -4 | -3 | -1 | i | 5089
COc1ccc(C(=O)/C=C2\Sc3ccccc3N2C)cc1 | -8 | 6 | 0 | 0 | 3444
CCOC(=O)[C@]12CCC=C1N(Cc1ccccc1)C(=O)[C@H](CC(=O)NCCC(C)C)C2 | 4 | -4 | -1 | · | 4298
CC(=O)Nc1ccccc1C(=O)OCC(=O)c1ccc2ccccc2c1 | 4 | -1 | 1 | -1 | 9706
